# Measurements: the supplement of paper PMC9801561
# ± gives the standard deviation of the averaged measurements.
# Tested on: Escherichia coli Nissle 1917
# Test: area under OmniLog respiration curve over 48 h (OmniLog units x h); higher = more growth / nutrient utilisation; extreme values may be limits of the assay
# Conditions: nutrient role: C-Source, alcohol; incubation: 48 h, 37 °C
# 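Wherever DuctApe activity index of respiration/growth curve (0 no growth to 9 maximum) is given: biolog PM4 phosphorus and sulfur plates, tetrazolium violet dye reduction read in the OmniLog every 15 min, kinetic curves scored by DuctApe, each plate run in triplicate.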
row,Compound,area under OmniLog respiration curve
1,NCCO [2-Aminoethanol],149 ± 200
2,O=C(CO)CO [Dihydroxyacetone],6280 ± 820
3,"CC(=O)C(C)=O [2,3-Butanedione]",19 ± 14
4,"CC(O)C(C)O (centres undefined) [2,3-Butanediol]",20.2 ± 16

# Same assay, conditions: nutrient role: C-Source, carbohydrate; incubation: 48 h, 37 °C
row,Compound,area under OmniLog respiration curve
1,CO[C@@H]1OC[C@@H](O)[C@H](O)[C@H]1O [b-Methyl-D-Xyloside],4.72
2,O[C@@H]1[C@H](O)[C@H](O)CO[C@H]1O [D-Ribose],9520 ± 880
3,O=P(O)(O)OC[C@H]1OC(O)(CO)[C@@H](O)[C@@H]1O (stereo partly drawn) [D-Fructose-6-Phosphate],9900 ± 640
4,O=C(O)[C@H](O)[C@@H](O)[C@H](O)[C@H](O)CO[C@H]1O[C@H](CO)[C@H](O)[C@H](O)[C@H]1O [Melibionic acid],6790 ± 140
5,OC[C@H]1OC(O)[C@H](O)[C@@H](O)[C@@H]1O (stereo partly drawn) [a-D-Glucose],7320 ± 620

# Same assay, conditions: nutrient role: C-Source, carboxylic acid; incubation: 48 h, 37 °C
row,Compound,area under OmniLog respiration curve
1,O=C(O)C(O)C(O)C(=O)O (centres undefined) [m-Tartaric acid],4.72
2,NC(=O)CCC(=O)O [Succinamic acid],9.14 ± 6
3,O=C1O[C@H]([C@@H](O)CO)[C@@H](O)[C@@H]1O [L-Galactonic acid-g-Lactone],10200 ± 640
4,O=CO [Formic acid],112 ± 190
5,O=C(O)c1ccccc1O [2-Hydroxybenzoic acid],4.72
6,O=C(O)CC(O)C(=O)O (racemic) [DL-Malic acid],8150 ± 730

# Same assay, conditions: nutrient role: sole nitrogen source (pyruvate carbon); incubation: 48 h, 37 °C
row,Compound,area under OmniLog respiration curve
1,NCCCC[C@@H](N)C(=O)O [D-Lysine],23.1 ± 23
2,CC(O)C(N)=O (racemic) [DL-Lactamide],57 ± 91
3,N[C@H](CCC(=O)O)C(=O)O [D-Glutamic acid],57.1 ± 89
4,NO [Hydroxylamine],5.62 ± 1.6
5,N[C@@H](Cc1c[nH]c2ccccc12)C(=O)O [L-Tryptophan],3670 ± 1500
6,NC(=O)NC(N)=O [Biuret],3650 ± 1400
7,O=c1[nH]c(=O)c2nc[nH]c2[nH]1 [Xanthine],2650 ± 1100
8,NCCO [Ethanolamine],27.4 ± 39
9,NCCCCN=C(N)N [Agmatine],336 ± 570
10,Nc1nc2[nH]cnc2c(=O)[nH]1 [Guanine],27.5 ± 39
11,NC(N)=O,4.72

# Same assay, conditions: nutrient role: sole phosphorus source (pyruvate carbon); incubation: 48 h, 37 °C
row,Compound,area under OmniLog respiration curve
1,O=c1ccn([C@@H]2O[C@H](CO)[C@@H](O)[C@H]2OP(=O)(O)O)c(=O)[nH]1 [Uridine 2`-Monophosphate],6560 ± 4400
2,N[C@@H](COP(=O)(O)O)C(=O)O [O-Phospho-L-Serine],8970 ± 510
3,C[N+](C)(C)CCOP(=O)(O)O [Phosphoryl Choline],8840 ± 430
4,Nc1ccn([C@@H]2O[C@H](CO)[C@@H](OP(=O)(O)O)[C@H]2O)c(=O)n1 [Cytidine 3`-Monophosphate],4.72
5,O=c1ccn([C@@H]2O[C@H](CO)[C@@H](OP(=O)(O)O)[C@H]2O)c(=O)[nH]1 [Uridine 3`-Monophosphate],9010 ± 750
6,Nc1nc2c(ncn2[C@@H]2O[C@H](COP(=O)(O)O)[C@@H](O)[C@H]2O)c(=O)[nH]1 [Guanosine 5`-Monophosphate],9210 ± 900
7,O=C(O)CP(=O)(O)O [Phosphono Acetic acid],143 ± 120
8,O=P(O)(O)CP(=O)(O)O [Methylene Diphosphonic acid],618 ± 470
9,O=P(O)(O)O [Phosphate],9750 ± 430

# Same assay, conditions: nutrient role: sole sulfur source (pyruvate carbon); incubation: 48 h, 37 °C
row,Compound,area under OmniLog respiration curve
1,N[C@@H](CS(=O)(=O)O)C(=O)O [L-Cysteic acid],5920 ± 240
2,O=S(=O)(O)CCO [2-Hydroxyethane Sulfonic acid],7790 ± 450
3,N[C@@H](CSC[C@H](N)C(=O)O)C(=O)O [Lanthionine],7490 ± 330
4,O=S(=O)(O)O [Sulfate],6810 ± 400

# Tested on: Escherichia coli Nissle 1917
# Test: DuctApe activity index of respiration/growth curve (0 no growth to 9 maximum) (index 0-9); higher = more growth / nutrient utilisation, active = 3 or more; extreme values may be limits of the assay
# Conditions: nutrient role: C-Source, alcohol; incubation: 48 h, 37 °C
row,Compound,DuctApe activity index
1,NCCO [2-Aminoethanol],0 (inactive)
2,O=C(CO)CO [Dihydroxyacetone],7 (active)
3,"CC(=O)C(C)=O [2,3-Butanedione]",0 (inactive)
4,"CC(O)C(C)O (centres undefined) [2,3-Butanediol]",0 (inactive)

# Same assay, conditions: nutrient role: C-Source, carbohydrate; incubation: 48 h, 37 °C
row,Compound,DuctApe activity index
1,CO[C@@H]1OC[C@@H](O)[C@H](O)[C@H]1O [b-Methyl-D-Xyloside],0 (inactive)
2,O[C@@H]1[C@H](O)[C@H](O)CO[C@H]1O [D-Ribose],8.67 (active)
3,O=P(O)(O)OC[C@H]1OC(O)(CO)[C@@H](O)[C@@H]1O (stereo partly drawn) [D-Fructose-6-Phosphate],9 (active)
4,O=C(O)[C@H](O)[C@@H](O)[C@H](O)[C@H](O)CO[C@H]1O[C@H](CO)[C@H](O)[C@H](O)[C@H]1O [Melibionic acid],7 (active)
5,OC[C@H]1OC(O)[C@H](O)[C@@H](O)[C@@H]1O (stereo partly drawn) [a-D-Glucose],7.67 (active)

# Same assay, conditions: nutrient role: C-Source, carboxylic acid; incubation: 48 h, 37 °C
row,Compound,DuctApe activity index
1,O=C(O)C(O)C(O)C(=O)O (centres undefined) [m-Tartaric acid],0 (inactive)
2,NC(=O)CCC(=O)O [Succinamic acid],0 (inactive)
3,O=C1O[C@H]([C@@H](O)CO)[C@@H](O)[C@@H]1O [L-Galactonic acid-g-Lactone],9 (active)
4,O=CO [Formic acid],0.333 (inactive)
5,O=C(O)c1ccccc1O [2-Hydroxybenzoic acid],0 (inactive)
6,O=C(O)CC(O)C(=O)O (racemic) [DL-Malic acid],8 (active)
